High-throughput results deposited in PubChem BioAssay by several laboratories.
Most compounds without a hit are left out; they make up all but 4.8% or so of the library.
DAX1 inh-1 = blocks DAX1 repression of SF-1 activated StAR promoter. 370,000 compounds, 1.1% hits. AID 652010. HEK293T StAR-luciferase reporter, SF-1/DAX-1 repression relief. inhibition, % at 6.8 µM;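 active means inhibition above the mean over all tested compounds plus 3 SD, cut at about 3.6% in these data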;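 further: 0% = DAX-1 cells with DMSO and 100% = cells lacking DAX-1 with DMSO; higher inhibition means more luminescence from relief of DAX-1 repression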
hgDAF12 agonist = hgDAF-12 agonism, primary luciferase screen | activation, % at 6.8 µM | HEK293 GAL4-hgDAF12 UAS-luciferase reporter, agonist luminescence; normalized to butyrate control | 370,000 compounds, 1.8% hits;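 active means activation above a cutoff set at the mean of all screened compounds plus 3 SD, cut at about 10% in these data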;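 further: 0% = DMSO wells and 100% = sodium butyrate wells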
NR1D1 modulator = modulators of human Rev-erb alpha DNA binding; P20393; Rev-erbα–FITC-DNA binding, fluorescence polarization, 90 min; activity, % at 10 µM; 370,000 compounds, 0.79% hits; AID 1259318;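 active means activity above about 14%, limit read from the data; passing the limit was not always enough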;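 further: 0% = DMSO wells with 35 nM protein and 100% = DMSO wells with 750 nM protein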
hcDAF-12 act = activators of H. contortus DAF-12 nuclear receptor. HEK293 hcDAF-12 lit1-tk-luc reporter, luminescence; 0% DMSO, 100% Δ7-dafachronic acid. AID 652067. activation, % at 6.8 µM. 370,000 compounds, 1.4% hits;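 active means activation above the mean of all tested compounds plus 3 SD, cut at about 5.5% in these data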;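 further: 100% = response to 3 µM Δ7-dafachronic acid high control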
DAX1 inh-2 = inhibits human nuclear receptor DAX1 | 340,000 compounds, 0.99% hits | P51843 | AID 504766 | inhibition, % at 6.75 µM | HEK293 Gal4-DAX1 luciferase reporter, luminescence;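 active means inhibition above the mean over all tested compounds plus 3 SD, cut at about 4.2% in these data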;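 further: 0% = DAX1-transfected cells with DMSO and 100% = empty-vector control cells with DMSO; inhibition shows as a rise in luminescence from relieved DAX1 repression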
Target sequence (P51843 207-470 limits assumed): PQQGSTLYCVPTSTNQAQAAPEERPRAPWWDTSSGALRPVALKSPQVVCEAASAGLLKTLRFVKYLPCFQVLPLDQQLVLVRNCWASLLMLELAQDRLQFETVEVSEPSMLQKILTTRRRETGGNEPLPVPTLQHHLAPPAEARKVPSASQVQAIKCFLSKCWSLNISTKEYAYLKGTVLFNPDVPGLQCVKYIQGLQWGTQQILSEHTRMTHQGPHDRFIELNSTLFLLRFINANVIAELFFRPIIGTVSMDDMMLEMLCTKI
ssDAF-12 act = activators of S. stercoralis DAF-12 nuclear receptor | HEK293 ssDAF-12/GRIP1 lit1-tk-luc reporter, luminescence; % of 3 µM dafachronic acid response | activation, % at 6.8 µM | 370,000 compounds, 1% hits | AID 652126;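 active means activation above the mean over all tested compounds plus 3 SD, cut at about 0.9% in these data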;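 further: 0% = DMSO-only wells and 100% = 3 µM delta7-dafachronic acid wells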
An asterisk follows results filed as active; nt = no result shown; ! = a repeat was not active.

SMILES	DAX1 inh-1	hgDAF12 agonist	NR1D1 modulator	hcDAF-12 act	DAX1 inh-2	ssDAF-12 act
COC(=O)c1ccc(-c2nc3cc(Cl)c(N)cc3s2)cc1	2	11*	-1	3	1	1
COc1ccc(NC(=O)CSc2nc3c([nH]c4ccccc43)c(=O)n2C)c(OC)c1	1	1	11	5	1	0.9*
NNC(=O)CNc1ccccc1Cl	0	0	-3	0	2	1.0*
CCCC(C)NC(=O)Cc1ccc(Br)cc1 (stereo not given)	0	0	0	0	1	-1
CCC(CO)Nc1ccn2nc(-c3cccs3)cc2n1 (stereo not given)	3.9*	11*	-4	4	nt	0
O=C(NN=C1CCCCCCCCCCC1)c1ccccc1F	3	12*	-7	3	0	0
CCOC(=O)CC(=O)CSc1nc2c(C)c(C)ccc2cc1C	0	0	3	1	-1	0
CC(C)(C)c1ccc(-c2cc(NC(=O)Cc3c[nH]c4ccccc34)ccc2Nc2cccnc2)cc1	0	2	-1	3	nt	1.7*
COc1ccc(CN2C(=O)c3ccnn3CC2(C)c2nnnn2-c2c(C)cccc2C)cc1 (stereo not given)	0	2	-1	0	nt	-1
COC(=O)C1CN(Cc2ccc(F)cc2)CCS(=O)(=O)N1Cc1cn(Cc2ccc(Cl)cc2)nn1 (stereo not given)	1	-1	1	-1	nt	-2
COC(=O)[C@]12C[C@H](CC(=O)N3CCCCC3)C(=O)N(Cc3ccccc3)C1=C[C@H](C(C)(C)C)O[C@@H]2C	0	-1	-9	-1	nt	0
CCOC(=O)Cc1nnc(NC(=O)COc2ccc(OC)cc2)s1	0	-2	3	3	4.7*	-2
COc1ccc(NC(=S)Nc2ccccn2)c(OC)c1	0	6	2	0	1	0
CC(=O)Nc1nc(C)c(-c2csc(Nc3ccccn3)n2)s1	1	10*!	5	3	3	-1
COc1ccc(S[C@]2(C(=O)N3CCOCC3)CC(=O)N(C(=O)C3CC3)[C@@H]2c2ccc(OC)cc2)cc1	-2	3	-6	0	nt	-2
O=C(OCc1ccccc1)[C@H](Cc1ccccc1)NC(=O)[C@@H]1CC=C[C@@H]2CCN(Cc3ccccc3)C(=O)[C@@H]21	nt	-1	0	-1	nt	-2
Cc1cc(=O)c2ccc3ccccc3c2[nH]1	0	2	-3	-1	2	-1
CCOC(=O)c1nn(-c2ccc3c(c2)CCN3C(C)=O)cc1O	3.9*	8	-1	5	-1	0
CC(=O)NC(C)C12CC3CC(CC(CC(=O)O)(C3)C1)C2 (stereo not given)	0	1	1	-1	4.4*	-1
Cc1cccc2c(C(=O)Nn3cnnc3)cc(-c3ccccc3Cl)nc12	0	2	-3	0	0	0
COc1cccc(C(=O)NC(=S)Nc2ccc(N3CCCC3)cc2)c1	-1	3	-11	1	1	-1
O=C(NC1CCC1)c1ccc(C#CC2CC2)c[n+]1[O-]	2	11*	0	-1	nt	0
COC(=O)COc1ccsc1C(=O)OC	0	-2	-1	-1	4.2*	-1
COc1ccc(N2CCN(CCCNC(=O)CCc3ccc(F)cc3)CC2)cc1	1	3	3	0	nt	-1
COc1ccc(/C=C/c2nc3ccccc3n2C)cc1	-2	-12	-1	-4	-4	-3
SMILES	DAX1 inh-1	hgDAF12 agonist	NR1D1 modulator	hcDAF-12 act	DAX1 inh-2	ssDAF-12 act
O=C(CSc1nnc(NC(=O)c2ccccc2F)s1)Nc1ccccc1F	3	13*	-3	2	2	-2
C/C(=C\C(=O)Nc1cscc1C)C(=O)O	0	2	-2	5	1	1.1*
Cn1cccc1C(=O)C(=O)Nc1ccccc1	3.8*	13*	3	5	1	1.0*
c1ccc(C[n+]2csc3ccccc32)cc1	1	3	-1	2	1	1.1*
O=C(CCn1nnc2ccccc21)Nc1nnc(COc2ccccc2F)s1	-1	-2	1	-1	-1	-2
COC(=O)C/C(C)=N/Nc1ccc(S(=O)(=O)N2CCCC2)cc1[N+](=O)[O-]	0	-4	3	-2	4.5*	-1
